This passage reports log2 fold change results from the supplement of paper PMC10849652.

Of roughly 7,900 targets only a part is listed; those with a hit were picked by preference. About 0.6% of all pairs of compound and target were hits. A number with no mark means an inactive call.

UniProt Q8N165, sequence (Q8N165 whole entry, looked up): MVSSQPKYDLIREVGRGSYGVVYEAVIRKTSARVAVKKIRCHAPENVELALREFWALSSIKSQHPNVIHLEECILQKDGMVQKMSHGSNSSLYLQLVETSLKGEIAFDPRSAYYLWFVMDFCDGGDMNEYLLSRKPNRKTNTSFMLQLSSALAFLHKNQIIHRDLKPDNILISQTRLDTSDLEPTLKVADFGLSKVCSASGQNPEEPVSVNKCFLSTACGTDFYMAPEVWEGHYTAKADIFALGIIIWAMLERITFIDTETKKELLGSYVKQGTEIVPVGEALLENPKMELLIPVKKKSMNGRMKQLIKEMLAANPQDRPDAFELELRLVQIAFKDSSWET
UniProt Q14442, sequence (Q14442 whole entry, looked up): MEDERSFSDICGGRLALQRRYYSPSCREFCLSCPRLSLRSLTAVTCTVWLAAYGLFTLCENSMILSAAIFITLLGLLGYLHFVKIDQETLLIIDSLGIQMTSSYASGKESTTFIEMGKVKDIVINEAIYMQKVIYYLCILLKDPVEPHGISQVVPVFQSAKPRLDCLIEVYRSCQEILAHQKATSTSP
UniProt P41247, sequence (P41247 whole entry, looked up): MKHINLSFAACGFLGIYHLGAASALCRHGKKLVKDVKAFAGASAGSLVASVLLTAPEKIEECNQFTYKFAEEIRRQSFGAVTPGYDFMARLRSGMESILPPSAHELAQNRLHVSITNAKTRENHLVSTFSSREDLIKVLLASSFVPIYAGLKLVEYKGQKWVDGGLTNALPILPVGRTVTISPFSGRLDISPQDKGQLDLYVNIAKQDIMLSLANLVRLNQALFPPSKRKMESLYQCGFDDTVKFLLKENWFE
UniProt Q15172, sequence (Q15172 whole entry, looked up): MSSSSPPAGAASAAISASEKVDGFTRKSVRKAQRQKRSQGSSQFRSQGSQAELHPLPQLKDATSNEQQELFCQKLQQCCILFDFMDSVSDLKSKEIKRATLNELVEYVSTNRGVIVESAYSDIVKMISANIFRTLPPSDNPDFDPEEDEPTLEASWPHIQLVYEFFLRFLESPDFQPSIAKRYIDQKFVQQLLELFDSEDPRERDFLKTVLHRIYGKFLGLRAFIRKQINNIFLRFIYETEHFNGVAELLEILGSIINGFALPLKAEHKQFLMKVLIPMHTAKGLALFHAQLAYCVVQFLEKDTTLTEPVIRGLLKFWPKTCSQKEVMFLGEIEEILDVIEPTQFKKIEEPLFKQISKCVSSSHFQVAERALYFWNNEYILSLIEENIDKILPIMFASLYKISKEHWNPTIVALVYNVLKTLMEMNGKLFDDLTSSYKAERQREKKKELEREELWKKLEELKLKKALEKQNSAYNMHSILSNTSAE
UniProt O00329, sequence (O00329 whole entry, looked up): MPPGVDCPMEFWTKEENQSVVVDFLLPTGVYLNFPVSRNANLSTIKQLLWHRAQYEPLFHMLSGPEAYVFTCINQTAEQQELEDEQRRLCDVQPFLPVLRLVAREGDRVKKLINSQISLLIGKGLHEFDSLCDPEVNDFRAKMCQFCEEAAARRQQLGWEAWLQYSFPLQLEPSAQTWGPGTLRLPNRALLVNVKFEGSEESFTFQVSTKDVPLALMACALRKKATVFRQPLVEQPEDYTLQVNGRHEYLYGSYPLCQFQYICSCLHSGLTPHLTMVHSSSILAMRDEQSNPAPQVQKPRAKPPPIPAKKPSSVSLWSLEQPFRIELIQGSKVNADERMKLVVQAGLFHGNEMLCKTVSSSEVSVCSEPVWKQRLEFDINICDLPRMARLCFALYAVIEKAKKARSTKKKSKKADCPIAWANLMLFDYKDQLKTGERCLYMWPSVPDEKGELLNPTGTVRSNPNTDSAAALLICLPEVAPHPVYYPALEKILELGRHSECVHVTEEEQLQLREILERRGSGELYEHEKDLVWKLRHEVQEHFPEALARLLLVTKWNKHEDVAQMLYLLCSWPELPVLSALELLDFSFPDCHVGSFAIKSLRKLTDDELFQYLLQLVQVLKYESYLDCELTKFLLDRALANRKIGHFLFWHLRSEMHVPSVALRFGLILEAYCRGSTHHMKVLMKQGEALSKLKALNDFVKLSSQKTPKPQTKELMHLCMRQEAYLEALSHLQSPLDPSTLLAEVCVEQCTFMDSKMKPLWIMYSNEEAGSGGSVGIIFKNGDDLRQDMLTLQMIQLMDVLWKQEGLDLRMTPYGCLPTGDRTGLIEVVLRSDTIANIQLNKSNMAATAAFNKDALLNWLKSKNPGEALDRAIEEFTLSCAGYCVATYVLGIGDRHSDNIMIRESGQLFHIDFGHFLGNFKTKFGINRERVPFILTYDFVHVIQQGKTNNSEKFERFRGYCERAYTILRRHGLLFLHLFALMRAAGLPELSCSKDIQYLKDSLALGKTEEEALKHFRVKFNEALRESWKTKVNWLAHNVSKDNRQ
UniProt Q7Z3K3, sequence (Q7Z3K3 whole entry, looked up): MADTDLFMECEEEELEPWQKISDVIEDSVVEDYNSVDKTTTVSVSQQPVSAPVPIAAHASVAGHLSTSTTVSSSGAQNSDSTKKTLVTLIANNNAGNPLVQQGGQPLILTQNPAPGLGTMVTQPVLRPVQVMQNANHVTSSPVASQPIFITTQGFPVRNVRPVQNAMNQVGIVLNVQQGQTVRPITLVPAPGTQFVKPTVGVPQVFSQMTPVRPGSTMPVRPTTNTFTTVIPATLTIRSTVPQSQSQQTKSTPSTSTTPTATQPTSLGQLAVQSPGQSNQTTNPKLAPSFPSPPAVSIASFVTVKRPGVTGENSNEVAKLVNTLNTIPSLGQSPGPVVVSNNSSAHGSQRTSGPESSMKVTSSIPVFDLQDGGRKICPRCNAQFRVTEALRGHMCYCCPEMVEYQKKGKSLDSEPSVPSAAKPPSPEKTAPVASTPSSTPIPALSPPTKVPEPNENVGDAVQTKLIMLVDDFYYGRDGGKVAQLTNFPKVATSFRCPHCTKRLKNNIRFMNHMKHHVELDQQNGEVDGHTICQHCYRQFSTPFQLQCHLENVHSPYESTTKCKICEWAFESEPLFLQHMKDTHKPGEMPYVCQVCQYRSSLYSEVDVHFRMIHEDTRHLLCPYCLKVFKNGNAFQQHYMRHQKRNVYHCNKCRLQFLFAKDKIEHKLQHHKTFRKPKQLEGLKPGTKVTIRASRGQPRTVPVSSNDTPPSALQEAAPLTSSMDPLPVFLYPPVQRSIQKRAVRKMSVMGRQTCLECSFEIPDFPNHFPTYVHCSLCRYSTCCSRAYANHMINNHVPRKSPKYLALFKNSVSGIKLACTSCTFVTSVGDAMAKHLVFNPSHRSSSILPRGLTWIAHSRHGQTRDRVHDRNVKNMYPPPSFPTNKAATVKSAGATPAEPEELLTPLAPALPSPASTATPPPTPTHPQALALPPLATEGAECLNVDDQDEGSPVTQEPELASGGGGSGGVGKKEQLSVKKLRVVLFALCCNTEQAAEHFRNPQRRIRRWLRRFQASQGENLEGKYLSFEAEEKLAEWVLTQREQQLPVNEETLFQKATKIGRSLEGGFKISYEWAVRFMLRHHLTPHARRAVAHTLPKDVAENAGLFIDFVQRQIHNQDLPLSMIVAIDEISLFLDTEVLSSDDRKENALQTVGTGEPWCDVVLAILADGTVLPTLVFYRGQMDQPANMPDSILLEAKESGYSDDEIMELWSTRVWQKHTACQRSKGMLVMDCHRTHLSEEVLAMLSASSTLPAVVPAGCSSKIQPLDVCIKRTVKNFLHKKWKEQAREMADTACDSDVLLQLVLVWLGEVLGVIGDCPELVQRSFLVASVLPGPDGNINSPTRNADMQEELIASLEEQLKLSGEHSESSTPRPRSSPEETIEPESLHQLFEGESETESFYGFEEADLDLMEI
UniProt Q9Y5Y5, sequence (Q9Y5Y5 whole entry, looked up): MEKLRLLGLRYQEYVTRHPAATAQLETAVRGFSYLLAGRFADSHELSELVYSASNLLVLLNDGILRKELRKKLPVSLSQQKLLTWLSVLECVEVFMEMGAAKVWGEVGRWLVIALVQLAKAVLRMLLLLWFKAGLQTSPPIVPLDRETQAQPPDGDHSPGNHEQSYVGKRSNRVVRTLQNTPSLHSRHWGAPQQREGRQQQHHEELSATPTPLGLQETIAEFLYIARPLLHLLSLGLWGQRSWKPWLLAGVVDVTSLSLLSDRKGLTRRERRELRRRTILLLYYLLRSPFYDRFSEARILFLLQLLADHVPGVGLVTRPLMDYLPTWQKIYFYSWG
UniProt Q9H5K3, sequence (Q9H5K3 whole entry, looked up): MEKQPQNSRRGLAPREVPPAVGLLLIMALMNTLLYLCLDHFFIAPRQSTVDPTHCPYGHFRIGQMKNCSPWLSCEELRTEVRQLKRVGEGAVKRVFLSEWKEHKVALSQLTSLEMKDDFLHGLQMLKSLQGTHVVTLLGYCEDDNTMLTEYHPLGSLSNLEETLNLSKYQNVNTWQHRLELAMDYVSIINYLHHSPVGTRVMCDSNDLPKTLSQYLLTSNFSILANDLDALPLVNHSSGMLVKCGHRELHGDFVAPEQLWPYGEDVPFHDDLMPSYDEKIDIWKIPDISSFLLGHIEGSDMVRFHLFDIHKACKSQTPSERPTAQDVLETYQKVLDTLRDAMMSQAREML
UniProt P28065, sequence (P28065 whole entry, looked up): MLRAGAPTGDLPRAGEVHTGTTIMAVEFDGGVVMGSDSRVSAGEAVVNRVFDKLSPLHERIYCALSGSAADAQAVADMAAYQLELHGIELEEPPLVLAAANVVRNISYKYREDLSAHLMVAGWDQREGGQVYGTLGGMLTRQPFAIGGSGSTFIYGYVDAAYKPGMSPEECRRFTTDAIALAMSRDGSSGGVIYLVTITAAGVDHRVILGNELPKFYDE
UniProt Q12974, sequence (Q12974 whole entry, looked up): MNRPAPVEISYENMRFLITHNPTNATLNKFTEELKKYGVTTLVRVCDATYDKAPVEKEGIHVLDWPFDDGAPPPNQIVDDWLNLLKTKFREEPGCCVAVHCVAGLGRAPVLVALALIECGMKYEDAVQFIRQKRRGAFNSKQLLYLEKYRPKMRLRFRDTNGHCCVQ
UniProt Q6EEV4, sequence (Q6EEV4 whole entry, looked up): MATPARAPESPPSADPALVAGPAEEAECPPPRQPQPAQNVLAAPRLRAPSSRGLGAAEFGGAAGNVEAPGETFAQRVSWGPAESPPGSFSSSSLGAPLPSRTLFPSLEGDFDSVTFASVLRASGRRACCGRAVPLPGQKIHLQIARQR

Compound in the assay: CCn1c(C(=O)N(C2CC2)C2CC2)cc2c3c(ncn3C)c(Nc3cc(C)n(C)n3)nc21
The experiment in a line: log2 fold change, soluble protein after heating vs DMSO (PISA); higher = thermal stabilisation; K562 cells, 10 uM, 30 min; active = over 0.2 and 3.5 SD of the protein, either way, in both replicates (recomputed). In a few lines: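 Aliquots of K562 cells (2×10^6 cells/mL) treated with 10 μM compound for 30 min were heated for 3 min over 48°C-58°C. After pooling and extraction in PBS with 0.5% NP-40 at 4°C, soluble protein from a 21,000xg, 90 min spin was quantified by TMTpro 16plex LC-MS/MS with channel sums equalised. Thermal stability is expressed against control samples, from duplicates, as a log2 fold change.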
Turning to PDIK1L (UniProt Q8N165), the log2 fold change is 0.123.

For POLR2C (UniProt P19387), the log2 fold change is -0.035.

POLB (UniProt P06746): the log2 fold change is -0.078.

On to PPP2R5A (UniProt Q15172), for which the log2 fold change was 0.012.

POMK (UniProt Q9H5K3): the log2 fold change is 0.054.

As for PRKAG1 isoform 3 (UniProt P54619), the log2 fold change was 0.002.

On to PSMB9 (UniProt P28065), for which the log2 fold change was -0.046.

Turning to PTGFRN (UniProt Q9P2B2), the log2 fold change is 0.022.

For the target PIGH (UniProt Q14442), the log2 fold change was 0.022.

PTP4A2 (UniProt Q12974): the log2 fold change is 0.027.

Take PNN (UniProt Q9H307): the log2 fold change was -0.052.

Consider PPP2R5B (UniProt Q15173), for which the log2 fold change is 0.025.

On to PLIN2 (UniProt Q99541), for which the log2 fold change was -0.008.

Consider PNPLA4 (UniProt P41247), for which the log2 fold change is -0.083.

As to POGZ (UniProt Q7Z3K3), the log2 fold change was -0.088.

Consider PRMT3 (UniProt O60678), for which the log2 fold change is 0.005.

For PEX16 isoform 2 (UniProt Q9Y5Y5), the log2 fold change was -0.041.

As for PIK3CD (UniProt O00329), the log2 fold change was -0.229.

Regarding PTEN isoform 2 (UniProt P60484), the log2 fold change was -0.071.

As for PPP1R12C (UniProt Q9BZL4), the log2 fold change was -0.094.

On to POLR2M (UniProt Q6EEV4), for which the log2 fold change is 0.027.

In the case of PSMB4 (UniProt P28070), the log2 fold change was 0.011.

With PDPK1 (UniProt O15530), the log2 fold change was -0.035.
